# According to PubChem BioAssay (NCI):
# The panel holds about 79,000 compounds, 15% with a hit somewhere; the sample as a whole holds those more often. Active and inactive are the calls of the source. Cut-off read from the data, not from the text of the source: active = growth inhibition above about 70%; inactive = the rest.
# What was measured:
# [1] = NCI Yeast Anticancer Drug Screen. Data for the rad50 strain (AID 155);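 note: 0% = growth of vehicle-only cultures of the same strain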; details: S. cerevisiae rad50 strain growth inhibition; at 50.0 µM; stronger effect = higher value
# How it was run: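 Compounds were tested on a yeast strain with an engineered DNA damage repair alteration; the reported value is growth inhibition normalised to vehicle treatment.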
# [2] = NCI Yeast Anticancer Drug Screen. Data for the mec2-1 strain (AID 157); details: S. cerevisiae mec2-1 strain, at 50.0 µM, stronger effect = higher value
# How it was run: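 mec2-1 yeast strain, carrying an alteration in DNA damage repair or cell cycle control, was exposed to compounds; growth inhibition was measured relative to vehicle-treated controls.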
# [3] = NCI Yeast Anticancer Drug Screen. Data for the sgs1 mgt1 strain (AID 161);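 note: 0% = growth of cultures given vehicle only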; details: S. cerevisiae sgs1 mgt1 strain, at 50.0 µM, stronger effect = higher value
# How it was run: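 Growth of a repair-deficient yeast mutant was monitored after compound treatment and expressed as inhibition relative to vehicle-treated cultures.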
# [4] = NCI Yeast Anticancer Drug Screen. Data for the cln2 rad14 strain (AID 165);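 note: 0% = growth equal to vehicle treated cultures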; details: S. cerevisiae cln2 rad14 strain, at 50.0 µM, stronger effect = higher value
# How it was run: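 Yeast carrying cln2 and rad14 alterations (cell cycle control and DNA damage repair) were exposed to compounds. Growth inhibition was measured against vehicle-treated controls.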
# [5] = NCI Yeast Anticancer Drug Screen. Data for the bub3 strain (AID 167); details: S. cerevisiae bub3 mutant strain, at 50.0 µM, stronger effect = higher value
# How it was run: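 Growth of a checkpoint-deficient yeast mutant is measured after compound exposure. Values represent inhibition relative to vehicle.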
# [6] = NCI Yeast Anticancer Drug Screen. Data for the mlh1 rad18 strain (AID 175); details: S. cerevisiae mlh1 rad18 strain growth inhibition; at 50.0 µM; stronger effect = higher value
# How it was run: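 Growth inhibition of the yeast strain was measured after compound exposure and expressed relative to vehicle-treated controls. The strain carries defined defects in DNA damage repair.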
SMILES,growth inhibition [1],growth inhibition [2],growth inhibition [3],growth inhibition [4],growth inhibition [5],growth inhibition [6]
Cc1ccc2[nH]c(=S)[nH]c(=S)c2c1,19.9% (inactive),5% (inactive),13.2% (inactive),-19.8% (inactive),-33.2% (inactive),36% (inactive)
CC(=O)N1CN=C2Sc3ccccc3N2C1,4.05% (inactive),0.2% (inactive),8.45% (inactive),-16% (inactive),13.2% (inactive),18.5% (inactive)
CC(=O)NC(NCCN)(c1ccccc1)c1ccccc1,-9.7% (inactive),-26.4% (inactive),-8.1% (inactive),11.6% (inactive),9.6% (inactive),-8.45% (inactive)
CN1CCCCC1C[CH2][Sn]([c]1ccccc1)([c]1ccccc1)[c]1ccccc1 (centres undefined),99.6% (active),99.5% (active),99.7% (active),99.2% (active),99.2% (active),99.5% (active)
CC[O-].CC[O-].O=C1c2ccccc2C(=O)c2c(O)ccc([O-])c21.O=C1c2ccccc2C(=O)c2c(O)ccc([O-])c21.[Ti+4],-20.6% (inactive),1.75% (inactive),-3.45% (inactive),-4.3% (inactive),-17.9% (inactive),-14.8% (inactive)
CNC(=O)c1ccccc1C(=N)c1ccccc1,-12.6% (inactive),-5.4% (inactive),-11.2% (inactive),-8.05% (inactive),-9.65% (inactive),-8.35% (inactive)
CN(Cc1ccccc1)C(=O)Nc1ccc(F)c([N+](=O)[O-])c1,7.95% (inactive),28.6% (inactive),21.9% (inactive),-4.2% (inactive),50.6% (inactive),16.2% (inactive)
CC(=O)Cc1nc(N)nc(Nc2ccc(Cl)c(Cl)c2)n1,-8.9% (inactive),13.7% (inactive),-10.1% (inactive),-11.3% (inactive),-13% (inactive),-20.5% (inactive)
CSc1nc(C)c2c(n1)N(c1ccc(Cl)cc1)CC2,1.7% (inactive),-32.5% (inactive),-16.5% (inactive),-35.3% (inactive),-17.2% (inactive),-30.4% (inactive)
COc1cc(C2c3cc4c(cc3OC(NC3CCCCC3)C2C)OCO4)cc(OC)c1OC (centres undefined),-0.35% (inactive),-9.4% (inactive),-2.4% (inactive),27.8% (inactive),24.6% (inactive),-20.9% (inactive)
CN1OC(CO)CC12C1CC3CC(C1)CC2C3 (centres undefined),-41% (inactive),-19.1% (inactive),-53.5% (inactive),-3.4% (inactive),-42.7% (inactive),-53.8% (inactive)
COc1ccc2c(NCCCCCCNc3c4ccccc4nc4cc(OC)ccc34)c3ccccc3nc2c1,89.9% (active),91.6% (active),92.5% (active),87.5% (active),91.5% (active),89.7% (active)
Cc1ccc(N=Nc2ccc(C)cc2NC(=O)/C=C/c2ccccc2)cc1,-21.5% (inactive),-34.5% (inactive),6.65% (inactive),8.4% (inactive),-6.35% (inactive),-8.65% (inactive)
CC(C(c1ccccc1)C(Br)C(=O)c1ccccc1)[N+](=O)[O-] (centres undefined),96.5% (active),93.2% (active),95% (active),87.3% (active),96.5% (active),94.7% (active)
CCCCCCCCCCS(C)(=O)=O,-19.4% (inactive),-3.95% (inactive),-7.25% (inactive),-16.4% (inactive),-24.9% (inactive),-24.6% (inactive)
C1CCC(NCCNC2CCCCC2)CC1,11.8% (inactive),-16.9% (inactive),5.5% (inactive),18.6% (inactive),-2.8% (inactive),10.3% (inactive)
Oc1cccc(Oc2cccc(Oc3cccc(O)c3)c2)c1,-14.4% (inactive),-14.2% (inactive),-4.3% (inactive),-8.65% (inactive),8.35% (inactive),-7.85% (inactive)
CCOC(=O)C[n+]1cccc(Br)c1,-2.6% (inactive),6.45% (inactive),-6.85% (inactive),-6.5% (inactive),16.3% (inactive),-0.45% (inactive)
CN(C)Cc1cc(C=O)cc(CN(C)C)c1O,10.3% (inactive),4.6% (inactive),-29.2% (inactive),13.4% (inactive),10.7% (inactive),5.8% (inactive)
CCOC(=Nc1cccc2ccccc12)Nc1cccc2ccccc12,-5.9% (inactive),-6.95% (inactive),-8.6% (inactive),-25.2% (inactive),-15.8% (inactive),-6.65% (inactive)

SMILES,growth inhibition [1],growth inhibition [2],growth inhibition [3],growth inhibition [4],growth inhibition [5],growth inhibition [6]
Cc1nc[nH]c(=O)c1N,0.55% (inactive),-1.75% (inactive),9.2% (inactive),0.9% (inactive),7.75% (inactive),-4.85% (inactive)
COc1cc(-c2cc(-c3cc([N+](=O)[O-])c(/C=N/NC(=O)c4ccncc4)o3)ccc2OC)ccc1C,17.5% (inactive),8.2% (inactive),-8.1% (inactive),26.9% (inactive),11.2% (inactive),8.3% (inactive)
Cc1ccc(SC(=O)Cc2ccc([N+](=O)[O-])cc2)cc1,96.6% (active),98% (active),98.2% (active),88.3% (active),96.2% (active),96.8% (active)
CCN(Cc1ccc(S(=O)(=O)O)cc1)c1cccc(S(=O)(=O)O)c1,14.1% (inactive),26.4% (inactive),18.4% (inactive),-20.9% (inactive),-18.2% (inactive),9.35% (inactive)
CC1(C)C(=O)CC1C(=O)O (centres undefined),4.55% (inactive),-0.25% (inactive),-0.45% (inactive),12.3% (inactive),7.5% (inactive),8.75% (inactive)
Cc1ccccc1C(c1ccccc1)C(CO)CO (centres undefined),-1% (inactive),0.15% (inactive),2.9% (inactive),-64.3% (inactive),-5.4% (inactive),-17.4% (inactive)
CCC(=O)C(CCN(C)C)c1ccccc1 (centres undefined),-10.4% (inactive),-0.85% (inactive),9.9% (inactive),-22.6% (inactive),-11.1% (inactive),-7.9% (inactive)
Cn1c([N+](=O)[O-])cnc1COc1ccc(NC(=O)CN2CCOCC2)cc1,27% (inactive),1.05% (inactive),19.9% (inactive),33.2% (inactive),10.3% (inactive),18.2% (inactive)
COC(=S)SCSC(=S)OC,-12.2% (inactive),-27.3% (inactive),-2.5% (inactive),-14.9% (inactive),-6.45% (inactive),-27.9% (inactive)
O=C(CCCCCCCCC(=O)NC1CCCCC1)NC1CCCCC1,-13.2% (inactive),-26.5% (inactive),-21.6% (inactive),-20.8% (inactive),-19% (inactive),-5.4% (inactive)
CCCCCCCOC(=O)c1ccccc1Cl,7.3% (inactive),-10.1% (inactive),23.4% (inactive),-6.7% (inactive),13.9% (inactive),2% (inactive)
Cc1ccc(S(=O)(=O)C(=S)N(C)N(C)C)cc1,18.2% (inactive),25.4% (inactive),36.4% (inactive),-12.9% (inactive),25.4% (inactive),88% (active)
CC(C)(CO)NC(=O)c1cccs1,14.8% (inactive),5.15% (inactive),1.45% (inactive),12.7% (inactive),-4.35% (inactive),-20% (inactive)
O=C(O)C(Cc1ccc2c(c1)CCC2)(Cc1ccc2c(c1)CCC2)C(=O)O,26.9% (inactive),13.3% (inactive),-4% (inactive),33.3% (inactive),22.8% (inactive),12.1% (inactive)
CC(C)(C)NNC(=O)/C(=C/c1ccc([N+](=O)[O-])cc1)NC(=O)c1ccccc1,11.6% (inactive),-17.3% (inactive),-8.5% (inactive),5.2% (inactive),-6.2% (inactive),-15.7% (inactive)
CC(=O)NC(NC(C)=O)c1ccccc1,-16.6% (inactive),-8.5% (inactive),-5.45% (inactive),-8.55% (inactive),-26.4% (inactive),-20.5% (inactive)
COCCNC1CCC2(SCCS2)c2[nH]c3ccccc3c21 (centres undefined),-10.3% (inactive),-12.8% (inactive),15.1% (inactive),-14% (inactive),-9% (inactive),40.2% (inactive)
O=P(Nc1ccc(Cl)cc1)(c1ccc(Cl)cc1)c1ccc(Cl)cc1,17.6% (inactive),6.05% (inactive),4.05% (inactive),-16.1% (inactive),-0.15% (inactive),20.9% (inactive)
O=C1CCC2=NCc3c(ccc4ccccc34)N12,4.7% (inactive),-0.85% (inactive),-12.9% (inactive),-42.9% (inactive),-12.3% (inactive),-4% (inactive)
